# In PubChem BioAssay (EPA / NIEHS):
# Inconclusive results are not listed. Active and inactive are the calls of the source. The calls were made as follows: active = hit-call score of the fitted dose curve at least 0.9, where 1 is the maximum; inconclusive = response in the unintended direction; inactive = score below 0.9.
# How the values were obtained:
# [1] = target: human Thyroid Receptor alpha (THRa1), THRA (gene 7067) (UniProt P10827); experiment: ATG_THRa1_TRANS: Attagene TRANS-FACTORIAL HepG2 Assay for human Thyroid Receptor alpha (THRa1) (AID 2283014)
# Chain of human Thyroid Receptor alpha (THRa1), THRA (gene 7067) (P10827 whole entry, looked up, the tested form may be a part): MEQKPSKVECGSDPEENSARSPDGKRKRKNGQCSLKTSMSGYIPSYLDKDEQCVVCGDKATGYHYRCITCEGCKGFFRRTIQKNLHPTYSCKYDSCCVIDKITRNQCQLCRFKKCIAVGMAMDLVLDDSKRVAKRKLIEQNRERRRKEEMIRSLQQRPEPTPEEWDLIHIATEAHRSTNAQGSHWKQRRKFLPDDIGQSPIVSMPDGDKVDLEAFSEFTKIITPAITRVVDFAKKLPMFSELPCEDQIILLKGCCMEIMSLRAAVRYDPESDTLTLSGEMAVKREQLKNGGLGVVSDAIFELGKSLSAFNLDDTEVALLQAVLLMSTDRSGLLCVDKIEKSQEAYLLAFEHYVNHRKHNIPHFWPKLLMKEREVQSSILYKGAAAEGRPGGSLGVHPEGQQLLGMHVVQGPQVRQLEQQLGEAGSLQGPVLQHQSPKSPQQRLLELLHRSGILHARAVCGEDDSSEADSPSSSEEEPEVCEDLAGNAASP
# In short: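 HepG2 cells transiently transfected with multiplexed GAL4-UAS reporter units for exogenous chimeric THRa1-Gal4; reporter mRNA measured 24 h after dosing by RT-PCR, 6-FAM labelling, HpaI digestion and capillary electrophoresis. Gain-of-signal fitted versus DMSO baseline.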
# [2] = target: human Retinoid X Receptor beta (RXRb), RXRB (gene 6257) (UniProt P28702); experiment: ATG_RXRb_TRANS: Attagene TRANS-FACTORIAL HepG2 Assay for human Retinoid X Receptor beta (RXRb) (AID 2283013)
# Chain of human Retinoid X Receptor beta (RXRb), RXRB (gene 6257) (P28702 whole entry, looked up): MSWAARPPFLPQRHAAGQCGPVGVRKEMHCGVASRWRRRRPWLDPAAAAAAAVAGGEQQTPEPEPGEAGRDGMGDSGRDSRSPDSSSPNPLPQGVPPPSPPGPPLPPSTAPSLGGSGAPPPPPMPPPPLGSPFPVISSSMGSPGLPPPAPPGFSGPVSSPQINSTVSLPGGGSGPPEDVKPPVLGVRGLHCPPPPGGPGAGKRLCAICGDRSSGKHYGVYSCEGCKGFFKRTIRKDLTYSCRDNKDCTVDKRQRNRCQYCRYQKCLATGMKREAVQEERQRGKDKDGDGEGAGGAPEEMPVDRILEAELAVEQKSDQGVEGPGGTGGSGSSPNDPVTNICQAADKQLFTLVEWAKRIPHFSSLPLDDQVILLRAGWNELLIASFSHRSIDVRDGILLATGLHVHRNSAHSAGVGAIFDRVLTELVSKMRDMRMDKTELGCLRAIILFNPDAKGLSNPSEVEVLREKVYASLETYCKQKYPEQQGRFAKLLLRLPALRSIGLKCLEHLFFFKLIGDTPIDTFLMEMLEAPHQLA
# In short: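 Multiplexed TRANS reporter assay in HepG2; 24 h dosing; reporter mRNA by RT-PCR/CE fluorescence; gain-of-signal relative to DMSO.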
Compound,outcome [1],outcome [2]
CCCCCCCCCCCCCCCC(=O)OC,inactive,
Nc1ccc(O)c(C(=O)O)c1,,inactive
Cc1cc(Cc2cc(C)cc(C(C)(C)C)c2O)c(O)c(C(C)(C)C)c1,inactive,inactive
